Experimental findings from PubChem BioAssay (EPA / NIEHS) are described below.

Read-out in test [1]: Intercellular Adhesion Molecule 1 (ICAM1), ICAM1 (gene 3383)
Kind of test: BSK_3C_ICAM1: BioMAP Diversity Plus: 3C Assay for Intercellular Adhesion Molecule 1 (ICAM1) Biomarker Activity (AID 2283003). The note with it: primary human endothelial cells (HUVEC); actives raise or lower the signal. Summed up:
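Primary human umbilical vein endothelial cells in the BioMAP 3C system were exposed to chemicals for 24 h, then ICAM-1 was quantified by ELISA. Activity was fitted bidirectionally against the DMSO negative control baseline.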

Test [2] in a line: BSK_3C_Proliferation: Cell Proliferation Assessment in the BioMAP Diversity Plus: 3C Assay (AID 2283006).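 As to AC50: potency may reflect either rise or fall in cell number versus DMSO.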 Conditions: primary human endothelial cells (HUVEC). Summed up:
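Human umbilical vein endothelial cells were grown sub-confluent and exposed to chemical for 48 h, then fixed with 10% TCA and stained with 0.1% sulforhodamine B; absorbance at 560 nm gave relative cell number, fitted bidirectionally against DMSO baseline.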

The target in test [3] is Peroxisome proliferator-activated receptor gamma (Homo sapiens) (UniProt P37231). Briefly: ATG_PPARg_TRANS: Attagene TRANS-FACTORIAL HepG2 Assay for human Peroxisome Proliferator-activated Receptor-gamma (PPARg) (AID 2283007; active = hit-call score of the fitted dose curve at least 0.9, where 1 is the maximum). Summed up:
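HepG2 cells transiently transfected with multiplexed GAL4-UAS reporter units and exogenous chimeric NR-Gal4 proteins; reporter mRNA quantified after 24 h compound exposure by RT-PCR, fluorescent labelling, HpaI digestion and capillary electrophoresis; gain-of-signal fitted versus DMSO baseline.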

Test [4] has as its target Nuclear receptor subfamily 1 group I member 2 (Homo sapiens) (UniProt O75469). Kind of test: ATG_PXR_TRANS: Attagene TRANS-FACTORIAL HepG2 Assay for human Pregnane X Receptor (PXR) (AID 2283008; active = hit-call score of the fitted dose curve at least 0.9, where 1 is the maximum). Summed up:
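Read-out is fluorescence of labelled reporter cDNA fragments separated by capillary electrophoresis after RT-PCR and HpaI digestion. Source: HepG2 cells carrying PXR-GAL4/UAS reporter constructs, treated 24 h; activity fitted upward relative to DMSO.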

Test [5] addresses human Retinoic Acid Receptor gamma (RARg), RARG (gene 5916) (UniProt P13631). Kind of test: ATG_RARg_TRANS: Attagene TRANS-FACTORIAL HepG2 Assay for human Retinoic Acid Receptor gamma (RARg) (AID 2283009; active = hit-call score of the fitted dose curve at least 0.9, where 1 is the maximum). Summed up:
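HepG2 cells transiently transfected with multiplexed reporter units expressing chimeric RARg-GAL4 and GAL4-UAS-driven reporters; 24 h compound exposure. Reporter mRNA quantified by RT-PCR with fluorescent labelling and capillary electrophoresis; gain-of-signal fitted relative to DMSO baseline.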

Test [6] addresses human RAR-related Orphan Receptor gamma (RORg), RORC (gene 6097) (UniProt P51449). Kind of test: ATG_RORg_TRANS: Attagene TRANS-FACTORIAL HepG2 Assay for human RAR-related Orphan Receptor gamma (RORg) (AID 2283011; active = hit-call score of the fitted dose curve at least 0.9, where 1 is the maximum). Summed up:
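Reporter transcripts from a transfected RORg-GAL4 chimera in HepG2 cells were quantified 24 h after dosing by RT-PCR, 6-FAM labelling, HpaI digestion and capillary electrophoresis; increases over DMSO baseline were fitted.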

Test [7] addresses Retinoic acid receptor RXR-alpha (Homo sapiens) (UniProt P19793). Kind of test: ATG_RXRa_TRANS: Attagene TRANS-FACTORIAL HepG2 Assay for human Retinoid X Receptor alpha (RXRa) (AID 2283012; active = hit-call score of the fitted dose curve at least 0.9, where 1 is the maximum). Summed up:
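HepG2 cells transiently transfected with multiplexed GAL4-UAS reporter units and chimeric NR-GAL4 fusions, dosed 24 h. Reporter mRNA measured by RT-PCR, FAM labelling, HpaI digestion and capillary electrophoresis; gain-of-signal fitted relative to DMSO baseline.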

For test [8], the target named is human Thyroid Receptor alpha (THRa1), THRA (gene 7067) (UniProt P10827). Briefly: ATG_THRa1_TRANS: Attagene TRANS-FACTORIAL HepG2 Assay for human Thyroid Receptor alpha (THRa1) (AID 2283014; active = hit-call score of the fitted dose curve at least 0.9, where 1 is the maximum). Summed up: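 Transcripts from GAL4-UAS-driven reporters, measured after 24 h compound exposure by RT-PCR plus capillary electrophoresis of 6-FAM-labeled fragments, were fitted for gain of signal relative to DMSO. Cells: transiently transfected HepG2 expressing NR-Gal4 chimeras.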

Read-out in test [9]: E-selectin (Homo sapiens) (UniProt P16581)
Briefly: BSK_3C_Eselectin: BioMAP Diversity Plus: 3C Assay for Eselectin Biomarker Activity (AID 2283015).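 As to outcome: cell surface E-selectin protein quantified by ELISA 24 h after dosing.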 Conditions: primary human endothelial cells (HUVEC); actives raise or lower the signal. Summed up: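 E-selectin ELISA readout, fitted bidirectionally relative to DMSO, taken 24 h post-dosing in HUVEC cultures of the 3C system. Overt cytotoxicity tracked with sulforhodamine B staining of parallel wells.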

Read-out in test [10]: Interleukin-1 alpha (IL1a), IL1A (gene 3552)
Kind of test: BSK_BE3C_IL1a: BioMAP Diversity Plus: BE3C Assay for Interleukin-1 alpha (IL1a) Biomarker Activity (AID 2283016). Conditions: primary human bronchial epithelial cells; actives raise or lower the signal. Summed up:
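Human primary bronchial epithelial cells (BE3C system) were dosed with compound and IL-1a measured by ELISA 24 h later. Activity was fitted bidirectionally against DMSO baseline; cytotoxicity was tracked in parallel cultures by SRB total-protein staining.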

Read-out in test [11]: Monocyte Chemoattractant Protein-1 (MCP1), CCL2 (gene 6347)
Kind of test: BSK_3C_MCP1: BioMAP Diversity Plus: 3C Assay for Monocyte Chemoattractant Protein-1 (MCP1) Biomarker Activity (AID 2283017). Conditions: primary human endothelial cells (HUVEC); actives raise or lower the signal. Summed up: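 MCP-1 was measured by ELISA 24 h after dosing in primary HUVEC 3C cultures and fitted in both directions relative to DMSO; cytotoxicity was checked by SRB total-protein staining in parallel wells.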

Read-out in test [12]: Monocyte Chemoattractant Protein-1 (MCP1), CCL2 (gene 6347)
Kind of test: BSK_4H_MCP1: BioMAP Diversity Plus: 4H Assay for Monocyte Chemoattractant Protein-1 (MCP1) Biomarker Activity (AID 2283018). The note with it: primary human endothelial cells (HUVEC); actives raise or lower the signal. Summed up: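 Human umbilical vein endothelial cells (4H system) dosed with chemical; MCP-1 measured by ELISA 24 h after dosing. Bidirectional curve fitting against DMSO negative control as baseline; parallel SRB total-protein staining tracks overt cytotoxicity.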

Read-out in test [13]: Human Leukocyte Antigen - DR isotype (HLADR), HLA-DRA (gene 3122)
Briefly: BSK_3C_HLADR: BioMAP Diversity Plus: 3C Assay for Human Leukocyte Antigen - DR isotype (HLADR) Biomarker Activity (AID 2283019).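 As to outcome: ELISA of cell-surface HLA-DR on HUVEC 24 h after dosing.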 The note with it: primary human endothelial cells (HUVEC); actives raise or lower the signal. Summed up:
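Bidirectional fitting against DMSO was applied to the HLA-DR ELISA signal from human umbilical vein endothelial cells, 24 h post-dose. Cytotoxicity came from parallel SRB total-protein staining; 3C proliferation was counted by SRB at 48 h.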

Read-out in test [14]: Monokine induced gamma interferon (MIG), CXCL9 (gene 4283)
Kind of test: BSK_3C_MIG: BioMAP Diversity Plus: 3C Assay for Monokine induced gamma interferon (MIG) Biomarker Activity (AID 2283021). Conditions: primary human endothelial cells (HUVEC); actives raise or lower the signal. Summed up: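 Primary human umbilical vein endothelial cells in the 3C system were exposed to chemical for 24 h, after which MIG was quantified by ELISA. Activity was fitted bidirectionally against DMSO as negative control and baseline.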

The target in test [15] is human Vitamin D Receptor (VDR), VDR (gene 7421) (UniProt P11473). Kind of test: ATG_VDR_TRANS: Attagene TRANS-FACTORIAL HepG2 Assay for human Vitamin D Receptor (VDR) (AID 2283022; active = hit-call score of the fitted dose curve at least 0.9, where 1 is the maximum). Summed up: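 Transactivation by an exogenous VDR-Gal4 chimera in transiently transfected HepG2 cells was measured as reporter transcript level 24 hours after chemical treatment. RT-PCR products were analysed by capillary electrophoresis and fitted in the positive direction relative to DMSO.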

For test [16], the target named is human Retinoic Acid Receptor beta (RARb), RARB (gene 5915) (UniProt P10826). Briefly: ATG_RARb_TRANS: Attagene TRANS-FACTORIAL HepG2 Assay for human Retinoic Acid Receptor beta (AID 2283004; active = hit-call score of the fitted dose curve at least 0.9, where 1 is the maximum). Summed up: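 Induction of reporter mRNA from a chimeric RARb-Gal4 construct was measured by RT-PCR, FAM labelling, HpaI digestion and capillary electrophoresis. Measurements followed 24 h compound treatment of transiently transfected human HepG2 liver cells, with DMSO as baseline.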

In test [17] the target is Retinoic acid receptor alpha (Homo sapiens) (UniProt P10276). Briefly: ATG_RARa_TRANS: Attagene TRANS-FACTORIAL HepG2 Assay for human Retinoic Acid Receptor alpha (RARa) (AID 2283005; active = hit-call score of the fitted dose curve at least 0.9, where 1 is the maximum). Summed up: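 Reporter transcripts, measured by RT-PCR with fluorescent labeling and capillary electrophoresis after 24 h dosing, reflect activity of an exogenous human RARa–GAL4 fusion in transiently transfected HepG2. Fitted for increase relative to DMSO.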

For test [18], the target named is human Retinoid X Receptor beta (RXRb), RXRB (gene 6257) (UniProt P28702). Briefly: ATG_RXRb_TRANS: Attagene TRANS-FACTORIAL HepG2 Assay for human Retinoid X Receptor beta (RXRb) (AID 2283013; active = hit-call score of the fitted dose curve at least 0.9, where 1 is the maximum). Summed up: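 HepG2 cells transiently transfected with multiplexed reporter units driven by GAL4-UAS and exogenous chimeric NR-Gal4 proteins; treated 24 h. Reporter mRNA measured by RT-PCR, 6-FAM labelling and capillary electrophoresis; gain-of-signal fitted versus DMSO baseline.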

Test [19] deals with human RAR-related Orphan Receptor beta (RORb), RORB (gene 6096) (UniProt Q92753). Briefly: ATG_RORb_TRANS: Attagene TRANS-FACTORIAL HepG2 Assay for human RAR-related Orphan Receptor beta (RORb) (AID 2283010; active = hit-call score of the fitted dose curve at least 0.9, where 1 is the maximum). Summed up: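 HepG2 cells were transiently transfected with multiplexed GAL4-UAS reporter units expressing chimeric nuclear receptor–GAL4 proteins, then dosed for 24 h. Reporter mRNA was quantified by RT-PCR with fluorescent labelling and capillary electrophoresis; gain of signal was fitted relative to DMSO.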

Inconclusive results are not listed. The source made the active and inactive calls. The calls were made as follows, unless noted: active = hit-call score of the fitted dose curve at least 0.9, where 1 is the maximum; inactive = score below 0.9.

Peroxisome proliferator-activated receptor gamma (Homo sapiens), sequence (P37231 whole entry, looked up, the tested form may be a part): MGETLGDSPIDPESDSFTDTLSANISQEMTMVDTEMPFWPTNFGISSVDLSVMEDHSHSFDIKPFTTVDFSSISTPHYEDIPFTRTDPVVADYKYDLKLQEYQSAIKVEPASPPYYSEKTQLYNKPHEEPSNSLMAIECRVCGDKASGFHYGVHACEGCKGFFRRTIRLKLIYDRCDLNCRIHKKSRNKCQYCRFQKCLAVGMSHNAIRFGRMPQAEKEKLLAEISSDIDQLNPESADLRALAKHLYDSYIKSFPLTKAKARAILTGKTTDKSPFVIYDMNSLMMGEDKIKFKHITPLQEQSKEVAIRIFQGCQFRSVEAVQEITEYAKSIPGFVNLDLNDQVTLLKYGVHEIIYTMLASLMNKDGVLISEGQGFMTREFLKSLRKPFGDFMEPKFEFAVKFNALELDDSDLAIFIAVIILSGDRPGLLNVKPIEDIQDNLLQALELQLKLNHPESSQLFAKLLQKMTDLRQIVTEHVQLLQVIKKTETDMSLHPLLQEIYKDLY
E-selectin (Homo sapiens), sequence (P16581 whole entry, looked up): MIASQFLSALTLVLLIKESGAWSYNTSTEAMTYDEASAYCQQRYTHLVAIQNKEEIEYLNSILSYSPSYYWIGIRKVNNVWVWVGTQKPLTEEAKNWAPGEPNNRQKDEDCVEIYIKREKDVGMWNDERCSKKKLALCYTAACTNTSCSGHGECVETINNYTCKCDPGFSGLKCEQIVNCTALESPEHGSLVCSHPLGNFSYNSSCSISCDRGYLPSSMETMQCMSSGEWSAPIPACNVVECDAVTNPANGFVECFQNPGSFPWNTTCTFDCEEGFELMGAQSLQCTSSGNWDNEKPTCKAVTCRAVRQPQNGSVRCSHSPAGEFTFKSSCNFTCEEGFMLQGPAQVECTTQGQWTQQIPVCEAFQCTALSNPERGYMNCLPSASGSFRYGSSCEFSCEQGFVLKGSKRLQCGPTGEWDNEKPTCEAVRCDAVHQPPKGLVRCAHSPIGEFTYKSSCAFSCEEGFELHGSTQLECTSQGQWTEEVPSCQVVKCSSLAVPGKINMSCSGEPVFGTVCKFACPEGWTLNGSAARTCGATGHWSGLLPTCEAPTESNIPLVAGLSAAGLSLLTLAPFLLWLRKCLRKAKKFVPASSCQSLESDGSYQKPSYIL
human Retinoic Acid Receptor gamma (RARg), RARG (gene 5916), sequence (P13631 whole entry, looked up, the tested form may be a part): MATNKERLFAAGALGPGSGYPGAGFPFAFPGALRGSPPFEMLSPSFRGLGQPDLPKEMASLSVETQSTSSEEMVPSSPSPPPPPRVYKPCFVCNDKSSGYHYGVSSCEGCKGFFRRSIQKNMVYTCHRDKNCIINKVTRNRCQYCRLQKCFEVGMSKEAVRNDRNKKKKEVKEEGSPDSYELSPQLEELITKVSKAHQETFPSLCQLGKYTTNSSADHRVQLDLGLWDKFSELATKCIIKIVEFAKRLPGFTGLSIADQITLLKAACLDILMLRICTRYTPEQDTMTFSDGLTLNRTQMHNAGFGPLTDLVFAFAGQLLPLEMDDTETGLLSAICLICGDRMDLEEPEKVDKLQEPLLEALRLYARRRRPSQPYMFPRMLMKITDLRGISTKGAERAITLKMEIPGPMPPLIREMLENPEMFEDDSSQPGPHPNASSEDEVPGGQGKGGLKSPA
human Thyroid Receptor alpha (THRa1), THRA (gene 7067), sequence (P10827 whole entry, looked up, the tested form may be a part): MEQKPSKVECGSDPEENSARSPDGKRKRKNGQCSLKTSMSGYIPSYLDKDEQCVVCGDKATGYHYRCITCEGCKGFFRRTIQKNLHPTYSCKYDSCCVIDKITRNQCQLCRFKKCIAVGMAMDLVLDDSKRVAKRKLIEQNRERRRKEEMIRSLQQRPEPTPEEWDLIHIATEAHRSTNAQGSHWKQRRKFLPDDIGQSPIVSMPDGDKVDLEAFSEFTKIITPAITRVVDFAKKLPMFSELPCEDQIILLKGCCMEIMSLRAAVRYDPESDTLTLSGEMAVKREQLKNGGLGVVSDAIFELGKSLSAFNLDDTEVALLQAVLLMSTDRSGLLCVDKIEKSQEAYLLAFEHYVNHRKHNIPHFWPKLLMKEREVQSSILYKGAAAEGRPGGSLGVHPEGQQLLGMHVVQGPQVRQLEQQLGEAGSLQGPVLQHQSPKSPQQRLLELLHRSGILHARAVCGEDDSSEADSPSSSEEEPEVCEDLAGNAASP
Nuclear receptor subfamily 1 group I member 2 (Homo sapiens), sequence (O75469 whole entry, looked up, the tested form may be a part): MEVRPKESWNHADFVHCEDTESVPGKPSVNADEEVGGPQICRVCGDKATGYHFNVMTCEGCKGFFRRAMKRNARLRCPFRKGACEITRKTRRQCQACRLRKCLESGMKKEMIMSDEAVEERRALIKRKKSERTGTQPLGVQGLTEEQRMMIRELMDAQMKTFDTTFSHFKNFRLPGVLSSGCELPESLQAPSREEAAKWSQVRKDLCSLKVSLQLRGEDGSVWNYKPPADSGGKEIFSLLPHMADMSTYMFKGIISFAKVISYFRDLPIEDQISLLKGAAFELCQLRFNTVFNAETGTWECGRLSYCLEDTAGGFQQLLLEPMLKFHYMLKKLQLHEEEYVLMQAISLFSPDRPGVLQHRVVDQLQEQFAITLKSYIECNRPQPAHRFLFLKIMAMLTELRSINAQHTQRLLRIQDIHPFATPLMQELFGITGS
Retinoic acid receptor RXR-alpha (Homo sapiens), sequence (P19793 whole entry, looked up, the tested form may be a part): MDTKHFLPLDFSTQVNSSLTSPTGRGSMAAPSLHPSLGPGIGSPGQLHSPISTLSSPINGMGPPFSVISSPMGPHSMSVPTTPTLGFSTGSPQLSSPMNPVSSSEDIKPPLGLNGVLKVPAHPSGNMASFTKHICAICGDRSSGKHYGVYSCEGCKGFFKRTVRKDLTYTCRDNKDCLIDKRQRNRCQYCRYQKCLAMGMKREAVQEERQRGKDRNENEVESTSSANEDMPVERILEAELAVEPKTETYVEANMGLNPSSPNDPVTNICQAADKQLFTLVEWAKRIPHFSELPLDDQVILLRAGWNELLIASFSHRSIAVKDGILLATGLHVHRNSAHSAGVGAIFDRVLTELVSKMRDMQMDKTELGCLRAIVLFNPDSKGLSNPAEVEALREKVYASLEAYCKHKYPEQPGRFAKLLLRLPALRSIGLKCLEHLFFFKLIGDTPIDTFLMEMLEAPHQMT
human RAR-related Orphan Receptor gamma (RORg), RORC (gene 6097), sequence (P51449 whole entry, looked up, the tested form may be a part): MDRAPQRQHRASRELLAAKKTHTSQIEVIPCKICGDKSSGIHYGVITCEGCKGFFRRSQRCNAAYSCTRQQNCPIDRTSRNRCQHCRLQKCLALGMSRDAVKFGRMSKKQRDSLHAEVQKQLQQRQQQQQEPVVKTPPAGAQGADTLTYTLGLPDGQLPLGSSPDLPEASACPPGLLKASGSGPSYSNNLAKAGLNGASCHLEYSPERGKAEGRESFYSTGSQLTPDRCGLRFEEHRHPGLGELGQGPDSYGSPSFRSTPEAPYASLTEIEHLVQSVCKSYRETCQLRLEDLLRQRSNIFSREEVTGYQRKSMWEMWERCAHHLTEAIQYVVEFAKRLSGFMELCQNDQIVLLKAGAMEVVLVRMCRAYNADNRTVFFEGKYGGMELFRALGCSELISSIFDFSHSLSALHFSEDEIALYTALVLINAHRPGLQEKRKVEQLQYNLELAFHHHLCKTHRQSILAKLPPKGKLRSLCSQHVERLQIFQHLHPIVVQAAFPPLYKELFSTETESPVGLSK
human Vitamin D Receptor (VDR), VDR (gene 7421), sequence (P11473 whole entry, looked up, the tested form may be a part): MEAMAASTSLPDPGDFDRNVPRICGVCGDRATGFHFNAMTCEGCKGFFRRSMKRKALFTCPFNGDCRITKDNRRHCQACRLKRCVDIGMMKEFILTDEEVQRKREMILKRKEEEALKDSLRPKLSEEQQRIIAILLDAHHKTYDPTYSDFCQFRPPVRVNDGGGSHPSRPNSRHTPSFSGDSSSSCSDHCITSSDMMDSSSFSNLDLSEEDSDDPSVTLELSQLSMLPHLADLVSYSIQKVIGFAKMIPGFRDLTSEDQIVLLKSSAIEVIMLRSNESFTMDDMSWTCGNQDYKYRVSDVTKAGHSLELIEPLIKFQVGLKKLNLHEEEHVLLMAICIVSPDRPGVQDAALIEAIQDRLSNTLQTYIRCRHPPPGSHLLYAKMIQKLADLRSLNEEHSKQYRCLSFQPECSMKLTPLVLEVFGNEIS
human Retinoic Acid Receptor beta (RARb), RARB (gene 5915), sequence (P10826 whole entry, looked up, the tested form may be a part): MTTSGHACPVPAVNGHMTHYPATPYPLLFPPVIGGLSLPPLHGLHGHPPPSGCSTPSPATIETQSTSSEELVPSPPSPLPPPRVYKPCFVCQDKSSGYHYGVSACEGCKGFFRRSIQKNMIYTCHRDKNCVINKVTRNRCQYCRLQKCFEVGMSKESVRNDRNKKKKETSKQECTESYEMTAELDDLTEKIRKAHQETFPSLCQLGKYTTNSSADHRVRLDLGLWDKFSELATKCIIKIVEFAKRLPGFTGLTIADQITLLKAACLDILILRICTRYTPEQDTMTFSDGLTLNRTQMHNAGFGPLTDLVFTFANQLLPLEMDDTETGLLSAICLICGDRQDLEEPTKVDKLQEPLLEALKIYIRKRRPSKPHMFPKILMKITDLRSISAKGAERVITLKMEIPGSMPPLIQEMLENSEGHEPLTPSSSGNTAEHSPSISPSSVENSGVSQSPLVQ
human RAR-related Orphan Receptor beta (RORb), RORB (gene 6096), sequence (Q92753 whole entry, looked up, the tested form may be a part): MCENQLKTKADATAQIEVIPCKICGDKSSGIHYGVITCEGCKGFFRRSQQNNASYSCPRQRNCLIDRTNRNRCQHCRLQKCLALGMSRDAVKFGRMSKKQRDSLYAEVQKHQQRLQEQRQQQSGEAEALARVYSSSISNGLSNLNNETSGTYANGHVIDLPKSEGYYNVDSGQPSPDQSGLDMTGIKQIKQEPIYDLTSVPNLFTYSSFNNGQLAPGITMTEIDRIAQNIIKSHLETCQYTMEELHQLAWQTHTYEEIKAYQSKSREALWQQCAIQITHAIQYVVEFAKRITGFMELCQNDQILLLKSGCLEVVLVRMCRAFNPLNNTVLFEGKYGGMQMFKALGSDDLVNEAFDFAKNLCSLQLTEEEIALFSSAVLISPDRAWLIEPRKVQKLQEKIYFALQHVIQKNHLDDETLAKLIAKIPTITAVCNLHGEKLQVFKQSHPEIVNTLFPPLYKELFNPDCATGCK

Regarding `Cc1cc(C(C)(C)c2ccc(O)c(C)c2)ccc1O`, the outcome in test [1], in test [5], in test [6], in test [7], in test [8] and in test [14] was inactive. In addition, the call in test [15] was inactive. The AC50 in [2] is 14.3 µM (active); in [3], 5.48 µM (active); in test [4] it was 3.26 µM (active); in [9], 15.8 µM (active); in [10], 15.7 µM (active); in test [11], 19.3 µM (active). In addition, the AC50 in test [12] is 12.5 µM (active); in test [13], 14.7 µM (active).
As for `OC(Cc1ccccc1Cl)(Cn1cncn1)C1(Cl)CC1` (stereo unspecified), the result in [1], in test [16], in test [17], in [2], in [3] and in test [5] was inactive. In addition, the compound was classed as inactive in test [6], in [7], in [18], in test [8], in [9] and in test [10]. The outcome in test [11], in test [12], in test [13] and in test [14] was inactive. Also, the AC50 in test [4] is 7.37 µM (active).
With `OC(Cc1ccccc1Cl)(Cn1[nH]cnc1=S)C1(Cl)CC1` (stereo unspecified), the outcome in test [1], in [5], in [19], in [7], in test [14] and in test [15] was inactive. Besides, the AC50 is 30.7 µM (active) in test [2]; 59.8 µM (active) in [3]; 17.7 µM (active) in test [4]; 27.8 µM (active) in test [8]; 20 µM (active) in test [9]; 33.2 µM (active) in test [10]. Besides, the AC50 was 21.4 µM (active) in test [12] and 30.1 µM (active) in test [13].

As usually defined, the AC50 is the midpoint of the concentration-response curve, whichever way the signal moves.
